Most compounds without a hit are left out; they make up all but 2.5% or so of the library.
TrxR1 inh – qHTS Assay for Inhibitors of Mammalian Selenoprotein Thioredoxin Reductase 1 (TrxR1): qHTS; Thioredoxin reductase 1, cytoplasmic (Rattus norvegicus), O89049; recombinant rTrxR1, NADPH fluorescence consumption, selenite substrate; Potency, µM (highest dose often 114 µM), without a hit: at the highest dose activity change, negative = inhibition, actives largely listed as inhibitors; 1% of 390,000 active; note: potency is the fitted concentration of half-maximal effect; % is set by controls: 0 for no effect and ±100 for the full control effect; nearly all actives have a fitted effect of over 65% in size
Target sequence (O89049 whole entry, looked up): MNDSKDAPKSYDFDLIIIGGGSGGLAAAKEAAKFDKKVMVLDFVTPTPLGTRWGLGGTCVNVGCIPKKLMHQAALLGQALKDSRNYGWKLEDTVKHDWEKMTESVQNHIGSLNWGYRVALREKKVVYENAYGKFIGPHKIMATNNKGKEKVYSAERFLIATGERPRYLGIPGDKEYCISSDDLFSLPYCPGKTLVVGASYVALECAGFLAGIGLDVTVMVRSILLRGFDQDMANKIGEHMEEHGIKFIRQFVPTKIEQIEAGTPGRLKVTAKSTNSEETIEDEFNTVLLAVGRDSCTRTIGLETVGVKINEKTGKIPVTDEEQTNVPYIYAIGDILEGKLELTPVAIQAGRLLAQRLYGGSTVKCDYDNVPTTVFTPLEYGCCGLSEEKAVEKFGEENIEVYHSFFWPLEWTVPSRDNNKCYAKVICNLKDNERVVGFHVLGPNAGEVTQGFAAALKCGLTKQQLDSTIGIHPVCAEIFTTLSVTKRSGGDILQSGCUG
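Rat TrxR1 (90 nM in the dispensed reagent) was pre-reduced with 400 uM NADPH for 5 min at room temperature, then incubated with compound for 15 min. After 400 uM selenite was added, NADPH fluorescence (Ex 340/Em 450 nm) was followed for 8 min.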
Anesthetic bind – qHTS Assay for Identification of Novel General Anesthetics. Ferritin light chain (Equus caballus), P02791. apoferritin/1-aminoanthracene competitive binding, fluorescence. Potency, µM (series often up to 77.5 µM), for the others: at the highest dose activity change, negative = displacement, hits mostly inhibitors. 0.074% of 350,000 active; note: potency is the fitted concentration of half-maximal effect; % is set by controls: 0 for no effect and ±100 for the full control effect; nearly all actives have a fitted effect of over 20% in size
Target sequence (P02791 2-175 limits assumed): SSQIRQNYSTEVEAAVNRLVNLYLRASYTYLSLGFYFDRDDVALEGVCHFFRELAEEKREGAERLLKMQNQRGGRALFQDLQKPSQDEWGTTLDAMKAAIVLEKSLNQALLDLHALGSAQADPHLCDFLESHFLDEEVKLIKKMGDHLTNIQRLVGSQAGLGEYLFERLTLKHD
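Probe: 1-aminoanthracene (50% saturated, PBS). Protein: horse-spleen apoferritin, 10 uM. Incubation: 10 min, room temperature. Detection: 380 nm excitation, 535 nm emission. Analysis: normalized response, four-parameter Hill.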
ClpP mod – qHTS Assay for Activators of ClpP; Potency, µM (doses to about 57.5 µM), without a hit: at the highest dose activity change, negative = active; ATP-dependent Clp protease proteolytic subunit (Bacillus subtilis (strain 168)), P80244; 1.9% of 340,000 active; purified B. subtilis ClpP, FRET peptide cleavage, 20 min; active = well fitted falling curve with a large enough effect; inconclusive = small, poorly fitted or top-dose-only effect; inactive = no such curve, though single readings can be large or run the other way; note: potency is the fitted concentration of half-maximal effect; the source files actives as falling curves though it sought activators and does not explain the sign; nearly all actives have a fitted effect of over 65% in size
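Purified B. subtilis ClpP, 10 microg/mL final in Tris/HCl pH8 with KCl, BSA, glycerol and Tween-20, cleaved an Abz/nitrotyrosine-quenched decapeptide. Fluorescence (ex 320, em 430) was read at 0 and 20 min at room temperature. Delta was normalized to 5.8 microM ADEP and DMSO/no-enzyme controls.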
miR-21 reporter – qHTS Assay for Modulators of miRNAs and/orActivators of miR-21; HeLa miR-21 FLuc reporter, luciferase, 48 h; Potency, µM (series often up to 38.3 µM), without a hit: top-dose activity change, positive = activation, hits mostly activators; 340,000 tested, under 10 active; AID 2288, 2010;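 note: % of control where 0% means no effect; miR-21 action dims this reporter so a rising signal means less miR-21 action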
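HeLa cells stably expressing CMV-driven firefly luciferase with a downstream miR-21 binding sequence, endogenously expressing miR-21, were treated with titrations (up to about 40uM final) for 48 hours at 37 degree Celsius. Luciferase luminescence was read after lysis.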
TrxR1 substrate – qHTS Assay for Substrates of Mammalian Selenoprotein Thioredoxin Reductase 1 (TrxR1): qHTS; Thioredoxin reductase 1, cytoplasmic (Rattus norvegicus), O89049; purified TrxR1 substrate turnover, NADPH consumption readout; Potency, µM (highest dose often 114 µM), inactives show top-dose activity change, negative = substrate turnover; 0.01% of 390,000 active; note: potency is the fitted concentration of half-maximal effect; % is set by controls: 0 for no effect and ±100 for the full control effect; nearly all actives have a fitted effect of over 50% in size
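Rat TrxR1, dispensed at 90 nM, was prereduced with 400 uM NADPH (final) for 5 min at ~22 deg C, then incubated with compound 15 min before 400 uM selenite. A first-read NADPH fluorescence drop versus no-compound background flagged substrates.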
* = called active by the depositor; i = inactive; ? = inconclusive; nt = no result shown; [ ] = remark or other dose. Unless noted, calls come from the whole dose curve; as a rule, active = well fitted curve in the direction sought with a large enough effect; inconclusive = small, poorly fitted or top-dose-only effect, or another doubt; inactive = no such curve, though single readings can be large; an effect the other way counts as inactive or inconclusive.

SMILES | TrxR1 inh | Anesthetic bind | ClpP mod | miR-21 reporter | TrxR1 substrate
COc1ccc(CC(=O)Nc2cccc(-c3cn4ccccc4n3)c2)cc1 | 5.0% | 6.1% | 20µM* | -25.2% | 42.7%
COc1ccc(-n2nc3ccc(N)cc3n2)cc1Cl | 22.9% | 220.8% | 3.4% | -24.0% | 71.9%
C=CCn1c(SCC(=O)O)nnc1-c1cccs1 | 9.9% | -8.7% | ? | -5.0% | 11.5%
COC(=O)c1[nH]c2cccc(OC)c2c1NC(=O)CCN1CC(C)CC(C)C1 (stereo not drawn) | -11.0% | -14.7% | -19.4% | -4.6% | 13.3%
COC(=O)c1sccc1NC(=O)c1cc2c(s1)CCCC2 | -11.7% | -11.5% | 35.5µM* | -3.3% | 7.2%
COCCc1nn2c(=O)cc(COC(=O)C(c3ccccc3)c3ccccc3)nc2s1 | 6.9%[57.1 µM] | ? | -3.2% | ? | 1.7%[57.1 µM]
COc1ccc(CC(=O)Nc2ccc(-c3cn4ccccc4n3)cc2)cc1 | 28.8% | -4.4% | 28.2µM* | -37.9% | 32.8%
COc1ccc2c(c1)-c1nc(NC(=O)c3ccc(OC)c(Br)c3)sc1CC2 | 10.8% | 74.8% | 4.3% | 3.1% | 11.5%
CCCN(CCC)S(=O)(=O)c1ccc2c(c1)N(CC(=O)NC(C)c1ccccc1)C(=O)CS2 (stereo not drawn) | -9.7%[57.1 µM] | -9.3% | 2.4% | 10.2% | -9.0%[57.1 µM]
Nc1c(C(=O)NCC2CCCO2)sc2nc3c(c(-c4ccco4)c12)CC/C3=C\c1ccco1 (stereo not drawn) | 14.1µM* | 1.6% | 0.7% | -4.1% | -14.0%
CCCOc1cc(C)nc(-c2ccccc2O)n1 | -4.2% | -12.8% | 1.2% | -7.8% | 0.2%
Cc1cccc(CCNC(=O)CCc2c(C)nc3c(c(C)nn3-c3ccccc3)c2C)c1 | 4.7% | -2.6% | 31.6µM* | -8.0% | 18.5%
COc1ccc(NC(=S)N/C(=N/S(=O)(=O)c2ccc(C)cc2)c2ccccc2)cc1 | 22.4µM* | -9.3% | 2.0% | -50.7% | -1.7%
CNC(=O)C1CCC(Cn2c(=O)c3sccc3n(Cc3ccccc3)c2=O)CC1 (stereo not drawn) | 18.1%[57.1 µM] | 3.5% | -1.0% | -0.8% | 10.4%[57.1 µM]
COC(=O)c1ccc2c(c1)C(=O)/C(=C/c1ccc(C)cc1)O2 | -8.5% | -8.4% | 28.2µM* | -11.9% | -10.9%
CC1(C)CC(=O)c2cc(-c3nc(-c4ccc(Cl)cc4)cs3)c(=O)n(-c3cccc(F)c3)c2C1 | 25.7% | 3.8% | -58.7% | 0.5% | 33.2%
CC(=O)c1ccc(NC(=O)CCc2c(C)nc3ncnn3c2C)cc1 | -15.6% | -4.7% | 28.2µM* | -51.7% | -10.7%
Cc1ccccc1-n1c(CSC(=N)N)nc2ccccc2c1=O | -8.7% | -7.4% | 11.2µM* | -14.3% | 3.9%
CC(C)(C)S(=O)(=O)c1ccc2nc3c(n2c1)CCCC3 | 0.7% | -4.1% | 28.2µM* | -6.6% | 65.1%
CN(C)CCC(=O)N1C/C(=C/c2ccccc2)C(=O)/C(=C\c2ccccc2)C1 | ? | nt | 35.5µM* | nt | -4.4%[11.4 µM]
Nc1nc(N2CCCCC2)nc2ccccc12 | -7.6% | 2.3% | 17.8µM* | -21.0% | 34.7%
CCOC(=O)c1cc2c(=O)n3ccccc3nc2n(C(C)C)c1=NC(=O)c1c(-c2ccccc2Cl)noc1C | 24.8%[57.1 µM] | -6.8% | nt | -7.2% | -2.3%[57.1 µM]
CCOC(=O)c1cc2c(=O)n3ccccc3nc2n(CCOC)c1=NC(=O)c1ccncc1 | ? | 328.7% | 12.6µM* | -9.5% | 138.2%
C=CCn1c(SCCC(=O)O)nnc1-c1cccs1 | -16.2%[57.1 µM] | -5.0% | 28.2µM* | -1.1% | 12.3%[57.1 µM]
CCn1cc(CNC(=O)c2cc(-c3ccc(C)c(C)c3)nc3ccccc23)c(C)n1 | 2.0% | 48.6% | ? | 15.6% | 10.2%
SMILES | TrxR1 inh | Anesthetic bind | ClpP mod | miR-21 reporter | TrxR1 substrate
CCOC(=O)c1ccc(NC(=O)N2CCN(c3ccccn3)CC2)cc1 | -2.2% | 4.0% | 22.4µM* | 8.9% | 6.7%
CCn1c(C(=O)N2CCCC(C(=O)NCCCOC)C2)cc2sccc21 (stereo not drawn) | -8.2% | 8.8% | -3.5% | -1.5% | -5.4%
Cn1c(SCC(=O)N2CCOCC2)ncc(C(=O)Nc2ccc(F)cc2)c1=O | 7.9%[57.1 µM] | -3.2% | 1.2% | -2.4% | 2.1%[57.1 µM]
CC(C)Oc1ccc(C(=O)N/N=C/c2ccc(-c3ccc(S(=O)(=O)Nc4ncccn4)cc3)o2)cc1 | -12.7% | -7.1% | 14.1µM* | -15.1% | 44.8%
COc1ccc(CCNC(=O)CCc2cn(Cc3ccc(F)cc3)c3ccccc23)cc1OC | -3.6% | 53.0% | -12.7% | -5.2% | -18.4%
O=C1Nc2cc(S(=O)(=O)N3CCCC3)ccc2N2CCCC12 (stereo not drawn) | 50.1µM* | -13.5% | -8.2% | -0.2% | -3.0%
COC(=O)N1C(=O)[C@@](c2ccccc2)(C2CCCCC2)N1C(=O)OC | 44.7µM* | -22.6% | -0.1% | -0.2% | 1.6%
CCOC(=O)c1cc2c(=O)n3ccccc3nc2n(CCOC)c1=NC(=O)C(C)(C)C | -7.7% | 175.1% | 17.8µM* | -0.1% | 89.0%
CCOC(=O)C1=C(C)NC(C)=C(C(=O)OCC)C1c1ccc(Br)o1 | -10.8% | -0.3% | 3.55µM* | 0.2% | -9.3%
COc1ccc(NC(=S)NC(=NS(=O)(=O)c2ccc(Cl)cc2)c2ccccc2)cc1 | -76.3%[57.1 µM] | nt | nt | nt | -3.0%[57.1 µM]
Nc1c(C(=O)Nc2nc3ccccc3s2)sc2nc(-c3cccs3)ccc12 | 11.3% | 8.6% | 0.0% | ? | -0.2%
CCc1ccc(-n2c(SCc3nc(-c4cc(OC)ccc4OC)no3)nnc2-c2ccccc2)cc1 | 7.1% | 66.3% | -3.4% | 17.0% | -3.9%
CC(C)(C)n1ncc2c(=O)n(Cc3ccccc3)cnc21 | 5.5% | nt | nt | nt | -1.1%
CC1CCN(c2nc3c(S(=O)(=O)c4cccc(Cl)c4)nnn3c3ccsc23)CC1 | 15.6% | 8.1% | 22.4µM* | -1.2% | 17.1%
O=C1ON=C(c2ccc(Cl)cc2)/C1=C/c1ccc(O)cc1 | 3.16µM* | ? | nt | 10.0% | 2.2%[57.1 µM]
CCn1cc(C(=O)O)c(=O)c2cc(S(=O)(=O)N3CCCCCC3)ccc21 | 15.7% | -3.5% | -3.6% | -1.1% | -6.0%
Cc1cc(S(=O)(=O)NCCc2ccccc2)ccc1-n1cnnn1 | -2.3%[57.1 µM] | ? | nt | 7.7% | -3.5%[57.1 µM]
O=C(NC(=S)Nc1ccccc1O)c1cccnc1 | 19.7% | -4.2% | nt | -15.5% | 12.8%
CC(C)c1cc(NCCCN2CCOCC2)n2c(nc3ccccc32)c1C#N | 11.1% | 41.7% | 28.2µM* | -11.2% | 80.2%
COc1ccc(CC(=O)Nc2ccc(-c3cn4ccccc4n3)cc2)cc1OC | 33.7% | 330.0% | ? | -3.8% | 39.7%

Compound activity as filed in PubChem.
